# Screening data as filed in PubChem.
# Compounds with a hit are over-represented: about 3.5% of the library has one in this group of screens.
# GPR151 activ: activators of human GPR151, primary screen, cell-based, PathHunter beta-arrestin, luminescence; G-protein coupled receptor 151 (Homo sapiens), Q8TDV0; PathHunter beta-arrestin GPR151 cells; activation, % at 11.2 µM; hit rate 1% among 650,000; AID 1508602, 2020; in the data active = activation above about 4.9%;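 note: 0% = median of compound wells and 100% = cells with positive control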
# FBW7 activator: FBW7 E3 ligase activators, primary screen, biochemical, AlphaScreen, human; F-box/WD repeat-containing protein 7 (Homo sapiens), Q969H0; AlphaScreen FBW7–phospho-cyclin E peptide binding, activator screen; normalized activity (activation), % at 26.1 µM; hit rate 0.13% among 650,000; in the data active = normalized activity above about 1.9%;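 note: purified mutant Fbw7 with reduced substrate affinity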
# Target sequence (Q969H0 whole entry, looked up): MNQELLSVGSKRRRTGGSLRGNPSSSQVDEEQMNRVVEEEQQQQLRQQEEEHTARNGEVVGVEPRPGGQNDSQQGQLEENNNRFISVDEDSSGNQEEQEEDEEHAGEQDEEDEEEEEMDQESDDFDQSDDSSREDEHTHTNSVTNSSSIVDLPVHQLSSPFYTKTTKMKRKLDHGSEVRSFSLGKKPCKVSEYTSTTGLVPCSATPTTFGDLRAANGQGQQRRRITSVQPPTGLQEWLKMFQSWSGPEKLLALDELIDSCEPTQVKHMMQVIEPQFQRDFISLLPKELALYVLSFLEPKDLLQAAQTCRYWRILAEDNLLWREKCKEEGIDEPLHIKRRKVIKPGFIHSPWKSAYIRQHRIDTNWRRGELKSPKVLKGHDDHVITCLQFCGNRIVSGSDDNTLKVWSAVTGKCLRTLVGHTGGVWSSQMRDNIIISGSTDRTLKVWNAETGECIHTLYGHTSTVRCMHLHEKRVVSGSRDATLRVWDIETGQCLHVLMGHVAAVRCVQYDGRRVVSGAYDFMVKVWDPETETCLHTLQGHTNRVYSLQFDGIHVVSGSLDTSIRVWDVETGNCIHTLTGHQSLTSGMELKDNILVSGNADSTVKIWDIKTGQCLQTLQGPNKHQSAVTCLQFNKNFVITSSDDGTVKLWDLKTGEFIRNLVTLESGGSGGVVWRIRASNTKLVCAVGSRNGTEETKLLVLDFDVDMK
# TEAD-YAP inh: TEAD-YAP interaction inhibition, primary screen, TEAD-YAP interaction inhibitor project, luminescence, HEK-TIYL cells; TEAD-Gal4/YAP UAS-luciferase luminescence; inhibition, % at 9.12 µM; hit rate 1.4% among 640,000; AID 1259422, 2018; in the data active = inhibition above about 32%;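 note: 0% = median of test compound wells and 100% = reference inhibitor wells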
# MITF inh: MITF inhibitors, primary screen, biochemical, AlphaScreen, human; Microphthalmia-associated transcription factor (Homo sapiens), O75030; hit rate 0.91% among 650,000; inhibition, % at 2.6 µM; AlphaScreen MITF homodimerization, bead proximity signal; AID 1259374, 2018; in the data active = inhibition above about 50%;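 note: 0% = vehicle wells with protein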
# GPR151 conf act: GPR151 activators, triplicate retest, confirmation, cell-based, PathHunter beta-arrestin, luminescence. GPR151 PathHunter beta-arrestin cells, 90 min; % of EA-reagent control over plate median. activation, % at 11.2 µM. 6,700 tested, under 10 active. shares compounds with GPR151 activ. AID 1508609, 2020;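 active = mean percent activation across replicates above the confirmation screen cutoff of 4.91%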
# GPR119 counter: GPR119 activators in beta-arrestin cells, counter-screen for GPR151 activator project, cell-based, PathHunter beta-arrestin, luminescence, triplicate; shares compounds with GPR151 activ; 90 min; 0 = compound-well median, 100 = enzyme-acceptor control; activation, % at 11.2 µM; hit rate 0.3% among 6,700; AID 1508611, 2020;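 active = mean percent activation in the counterscreen above 29.09%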;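 note: counterscreen on off-target GPR119 to flag nonselective hits from the GPR151 activator screen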
# Active calls of the source: *; . = not tested or not shown; ! = repeats disagree.
SMILES,GPR151 activ,FBW7 activator,TEAD-YAP inh,MITF inh,GPR151 conf act,GPR119 counter
Cc1ccnc(SCC(=O)N2CCc3ccccc32)n1,5.4*,-0.1,-40.1,-5.8,-0.1,9.2
CCOC(=O)c1c(NC(=O)/C=C/c2ccc(C)o2)sc(C)c1C,9.8*,0.1,2.0,8.1,0.3,4.1
CCOC(=O)c1csc(NC(=O)Nc2ccc(Cl)cc2)n1,-1.1,-0.1,-7.2,-5.7,.,.
O=C1Nc2ccc([N+](=O)[O-])cc2C12NN=C(c1ccccc1)S2 (centres undefined),5.0*,0.1,-43.5,8.7,0.5,15.2
COCCn1nnnc1CN(Cc1ccccc1)Cc1cc2ccc(C)cc2[nH]c1=O,-0.7,-0.1,-0.6,-12.5,.,.
CC(C)c1nc(C(=O)N2CCCC(N3CCOCC3)C2)cs1 (centres undefined),6.7*,0.1,5.2,-6.5,-1.6,-18.6
CCCCCCCCCCCCCCCC(=O)SCCOP(=O)(O)OCC[N+](C)(C)C,5.4*,.,.,-2.1,2.1,15.2
COc1ccccc1NC(=O)C1=C(C)NC(SCC(=O)Nc2ccccc2C)=C(C#N)C1c1ccco1 (centres undefined),-0.6,0.1,-5.3,-0.8,.,.
CS(=O)(=O)N1CCN(C(=O)c2ccncc2)CC1,5.6*,0.0,6.0,0.9,-0.5,2.2
CCC1CCCCN1CCC(=O)Nc1cccc(Cl)c1 (centres undefined),-1.0,-0.4,-2.9,-0.9,.,.
CC1(C(=O)O)C2C=CC3(CN(c4ccccc4)C(=O)C31)O2 (centres undefined),8.1*,-0.1,-1.9,-5.7,0.2,1.5
Oc1ccc(CCNc2ccnc(Nc3cnccn3)n2)cc1,-0.2,0.4,4.0,12.3,.,.
CC(=O)N1CCN(Cc2ccc(Br)s2)CC1,-1.6,0.0,3.6,-11.1,.,.
O=C(CSc1nc2ccccc2c(=O)n1CCC1=CCCCC1)NCCc1ccccc1,6.4*,-0.2,-9.2,-0.6,-0.3,-4.8
O=C(c1cc2ccccc2oc1=O)N(Cc1ccc2c(c1)OCO2)CC1CCCO1 (centres undefined),7.3*,-0.1,6.2,7.5,0.6,6.6
CN1C(=O)c2ccc(C(=O)Nc3ccc(Br)cc3C(=O)O)cc2C1=O,7.9*,-0.2,8.6,-1.9,-0.3,2.0
Fc1ccc(C(c2nnnn2Cc2ccco2)N2CCN(Cc3ccccc3)CC2)cc1 (centres undefined),5.8*,-0.2,-2.0,-0.8,0.1,-1.8
CCC(=O)Nc1ccc(S(=O)(=O)NC(C)=O)cc1,-0.8,-0.1,6.4,-5.5,.,.
CCOC(=O)C1(Cc2cccc(OC)c2)CCN(Cc2c(C)nc3sccn23)CC1,0.5,0.0,26.4,11.7,.,.
CCOC(=O)C1=NN(c2cccc(Cl)c2)C2C(=O)N(c3ccccc3)C(=O)C12 (centres undefined),-1.0,0.0,-2.9,-12.5,.,.
CN(CC1COCCO1)C(=O)c1cc(COc2c(F)cccc2F)on1 (centres undefined),16.2*,0.0,-8.7,5.8,-0.2,2.2
CCc1cccc(CC)c1-n1c(SCC(=O)NC)nnc1-c1cccnc1,1.8,-0.1,-8.6,-16.7,.,.
Cc1ccc2nc(N3CCC(NCC(C)C)CC3)nc(C)c2c1,7.9*,-0.1,-0.4,-8.6,0.3,-3.6
O=C(Cn1ccnc1)N1CCOc2ccc(CN3CCN(c4ccccc4)CC3)cc2C1,-0.5,-0.3,-0.7,5.1,.,.
COc1ccc(S(=O)(=O)N2CCN(c3ccccc3F)CC2)cc1Cl,11.7*,0.0,1.8,-3.5,-0.8,-2.4
SMILES,GPR151 activ,FBW7 activator,TEAD-YAP inh,MITF inh,GPR151 conf act,GPR119 counter
Cc1cc(=O)[nH]c(-n2[nH]c(C)c(Cc3ccccc3)c2=O)n1,-0.8,0.0,1.7,15.3,.,.
O=C(NC1CCC(NC(=O)c2cccc(F)c2)CC1)c1cccc(F)c1 (centres undefined),9.4*,0.1,3.6,-1.4,0.0,-4.8
CC1=C(C(=O)OCCOC(C)C)C(c2ccc(Br)s2)C2=C(CC(C)(C)CC2=O)N1 (centres undefined),-0.4,0.0,5.5,3.5,.,.
COc1ccc2nc(NC(=O)C34CCC(C)(C(=O)C3)C4(C)C)sc2c1 (centres undefined),9.1*,-0.1,-10.9,-4.4,-0.5,-9.0
O=C(N/N=C/c1ccc(Oc2ccc([N+](=O)[O-])cn2)cc1)c1cccc([N+](=O)[O-])c1,5.0*,0.0,8.8,2.3,-0.4,-0.8
CN1CCN(C(=O)c2ccc(-c3ccc(C(=O)NC4CC4)s3)cc2)CC1,0.3,0.2,-7.4,11.8,.,.
O=C(NNC(=O)c1ccccc1I)c1cccs1,5.8*,0.2,-1.5,4.0,-0.5,-10.9
CCc1cccc(CC)c1NC(=O)CCCC(=O)O,6.6*,0.9,3.0,9.1,-0.1,0.1
Cc1ccccc1-c1nc(-c2ccc(Br)cc2)no1,0.8,-0.3,-8.2,0.4,.,.
CC1(C)Oc2ccc(C(=O)N3CCCCCC3)cc2N(CC(=O)NCc2ccccc2)C1=O,0.7,-0.1,-4.8,-9.9,.,.
Cc1cccc(CC(Cc2nc3ccccc3[nH]2)c2nc3ccccc3[nH]2)c1 (centres undefined),5.6*,-0.2,11.6,6.0,-0.3,-11.1
C=CCn1cnc2c(nnn2-c2ccc(OC)c(OC)c2)c1=O,7.9*,-0.2,4.3,-14.7,1.4,8.2
COc1ccc(/C=N/NC(=O)c2cccs2)cc1,-4.7,0.0,-44.5,-7.7,.,.
CC(NC(=O)CSc1nc2ccc(N)cc2s1)c1ccccc1 (centres undefined),6.3*,-0.2,3.3,-4.0,-0.1,-2.1
CC1CN(C(=O)CCCN(C)S(=O)(=O)c2ccc3c(c2)C(=O)c2ccccc2C3=O)CC(C)O1 (centres undefined),-1.9,-0.1,10.3,17.5,.,.
CCOc1ccc(-c2n[nH]c3c2C(c2ccc(F)cc2)NC3=O)cc1 (centres undefined),-1.0,0.1,2.6,-7.5,.,.
OCCCNc1cc(-c2cccc(C(F)(F)F)c2)nc(-c2cccnc2)n1,1.9,0.3,11.8,6.4,.,.
CC(C)CNC(=O)C1=CC(c2ccc(F)cc2)=NS(=O)(=O)N1C,7.5*,0.0,-8.5,2.4,-0.1,-7.9
O=[N+]([O-])c1ccc(NC(=S)NCCc2ccccn2)cc1,-0.3,0.1,-15.5,1.6,.,.
CN1CCN(S(=O)(=O)c2ccc3oc(=O)ccc3c2)CC1,2.9,-0.1,10.0,11.1,.,.
CN(C)C1NC(=O)c2cc(-c3ccccc3)sc2N1 (centres undefined),7.0*,0.0,-9.3,-10.0,-1.2,-0.3
